Measured values published in PubChem BioAssay (NCATS).
Records with an inconclusive call do not appear. Where a call stands in place of a potency, no number is given. Unmarked numbers belong to inactive results. The source made the active and inactive calls. Calls come from the whole dose curve; as a rule, active = well fitted cell-killing curve with a large enough effect; inconclusive = small, poorly fitted or top-dose-only effect, or effect the other way; inactive = flat fitted curve, though single readings scatter.

Tested on: CAOV3
Assay: Primary qHTS to identify gynecologic anti-cancer compounds using libraries of approved drugs and bioactive compounds (AID 1345084); note: nearly all actives have a fitted effect of over 55% in size
Conditions: Gynecologic cancer cell panel viability, ATPlite luminescence, 48 h; series mostly up to 57.5 µM
Method in brief: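 Cell viability after 48 h drug treatment, ATPlite luminescence readout; five doses.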

| SMILES | Potency | activity change, negative = cytotoxicity |
| --- | --- | --- |
| COC(=O)C12C(=O)C(C)=C(O)C1(C)C(C)=CC1C34CCC(OC3=O)C(C)(C)C4CCC12C (centres undefined) | inactive |  |
| CC(C)=CCCC1(C)Oc2cc3c(c4c2C2C(O4)C(C)(O)CCC21)CN(C(CCC(=O)O)C(=O)O)C3=O (centres undefined) | inactive |  |
| Cc1cc(Nc2ncc(Cl)c(Nc3ccccc3S(=O)(=O)C(C)C)n2)c(OC(C)C)cc1C1CCNCC1 | inactive |  |
| CC(=O)OC1C(O)CC(O[C@@H]2O[C@H](CO)[C@@H](O)[C@H](O)[C@H]2O)C2CCC3C(=O)OC(c4ccoc4)CC3(C)C21 (some centres undefined) | inactive |  |
| NC(=O)c1ccc(OCC2NC(=O)C3CCCN3C2=O)cc1 (centres undefined) | inactive |  |
| COc1cc(COC2OC(CO)C(O)C(O)C2O)cc(OC)c1O (centres undefined) | inactive |  |
| C[C@@H]1O[C@@H](O[C@H]2[C@H](OC(=O)C34CCC5(C)C(=CCC6C7(C)CC(O)C(O[C@@H]8O[C@H](C(=O)O)[C@@H](O)[C@H](O)[C@H]8O)C(C)(C(=O)O)C7CCC65C)C3CC(C)(C)CC4O)O[C@H](C)[C@@H](O)[C@@H]2O)[C@H](O)[C@@H](O[C@@H]2OC[C@](O)(CO)[C@H]2O[C@@H]2O[C@H](CO)[C@@H](O)[C@H](O)[C@H]2O)[C@H]1O (some centres undefined) |  | 7.58% [at 6.55 µM] |
| CCC(C)C(=O)O[C@@H]1[C@@H](O)[C@@H](O[C@H]2O[C@H](CO)[C@@H](O)[C@H](O)[C@H]2O)O[C@H](CO)[C@H]1O (some centres undefined) | inactive |  |
| CC1(C)CC[C@]2(C(=O)O[C@@H]3O[C@H](CO)[C@@H](O)[C@H](O)[C@H]3O)CC[C@]3(C)C(=CCC4[C@@]5(C)C[C@@H](O)[C@H](O)C(CO)(CO)C5CC[C@]43C)C2[C@@H]1O (some centres undefined) | inactive |  |
| O=C(O)CCc1cccc(O[C@@H]2O[C@H](CO)[C@@H](O)[C@H](O)[C@H]2O)c1O | inactive |  |
| CC(C)C1=CC2=CCC3[C@](C)(CCC[C@@]3(C)C(=O)O)C2CC1O (some centres undefined) | inactive |  |
| CC1OC(O[C@H]2[C@@H](O)C[C@@]3(C)C([C@H](O)C[C@]4(C)C3CC=C3C5CC(C)(C)CC[C@]5(C(=O)OC5OC(CO)C(O)C(O)C5OC5OCC(OC6OCC(OC7OCC(O)C(O)C7O)C(O)C6O)C(OC6OCC(O)(CO)C6O)C5O)CC[C@]34C)[C@]2(C)CO)C(O)C(O)C1O (some centres undefined) |  | -2.76% [at 6.55 µM] |
| C=C1C(=O)OC2CC(C)=C(C(C)CCCO[C@@H]3O[C@H](CO)[C@@H](O)[C@H](O)[C@H]3O)C(O)C12 (some centres undefined) | inactive |  |
| CC(=O)OCC(=O)O[C@@H]1[C@H]2[C@@H](OC(=O)c3ccccc3)[C@@H](C)C[C@]2(O)[C@H](OC(C)=O)C2(C)[C@H]3CC(C)(C)C(=O)[C@@H]3CC1(OC(C)=O)[C@@H]2OC(C)=O (some centres undefined) | inactive |  |
| CC(CCC1(O)OC2CC3C4CCC5CC(O[C@@H]6O[C@H](CO)[C@@H](O)[C@H](O)[C@H]6O[C@@H]6OC[C@@H](O)[C@H](O)[C@H]6O)C(O)CC5(C)C4CCC3(C)C2C1C)CO[C@@H]1O[C@H](CO)[C@@H](O)[C@H](O)[C@H]1O (some centres undefined) |  | 10.9% [at 11.6 µM] |
| CC1[C@@H](O)[C@@H](O)C2[C@]3(C)C(C[C@H]4OC(=O)[C@H](O)[C@]1(O)[C@@]24C)C(C)(O)C[C@H](O)[C@H]3O (some centres undefined) | inactive |  |
| C=C[C@@]1(C)CC(=O)C2[C@](C)(O1)[C@@H](OC(C)=O)[C@@H](O)[C@H]1C(C)(C)CCC[C@]21C (some centres undefined) |  | 10.9% [at 11.6 µM] |
| CCS(=O)(=O)N1CCC([C@@H](C)n2c(C)c(C(=O)NCc3c(OC)cc(C)[nH]c3=O)c3ccccc32)CC1 | inactive |  |
| COc1cc(/C=C/C(=O)OC(C)(C)C(OC2OC(CO)C(O)C(O)C2O)C(=O)OCc2ccc(OC3OC(CO)C(O)C(O)C3O)cc2)ccc1O (centres undefined) | inactive |  |
| C=C1CCC2C(C)(COC3OC(COC(=O)CC(=O)O)C(O)C(O)C3O)CCCC2(C)C1CCC1=CCOC1=O (centres undefined) | inactive |  |

| SMILES | Potency | activity change, negative = cytotoxicity |
| --- | --- | --- |
| CC(C)=CC/C=C(/C)[C@H]1CC[C@]2(C)[C@@H]1[C@H](O)CC1[C@@]3(C)CC[C@H](O)C(C)(C)[C@@H]3[C@@H](O[C@@H]3O[C@H](CO)[C@@H](O)[C@H](O)[C@H]3O[C@@H]3O[C@@H](C)[C@H](O)[C@@H](O)[C@H]3O)C[C@]12C (some centres undefined) | inactive |  |
| CCOC(=O)c1ccc(N(C)c2csc(-c3ccccc3)n2)cc1 | inactive |  |
| COCC(=O)N1CCc2cc(-c3csc(NC(=O)c4cc(OC)cc(OC)c4)n3)ccc21 | inactive |  |
| O=C(O)c1cc(O)c2cccc(O)c2c1O[C@@H]1O[C@H](CO)[C@@H](O)[C@H](O)[C@H]1O | inactive |  |
| CNC(=O)O[C@H]1COc2ccc(N3CCN(C4COC4)CC3)cc2[C@@H]1NC(=O)c1ccc(F)cc1 | inactive |  |
| COC(=O)[C@@]1(O)C=CC[C@@H]2[C@@]3(C)C[C@@H](c4ccoc4)OC(=O)[C@H]3CC[C@]21C | inactive |  |
| CC1(C)OC(=O)C(OCC2CC2)=C1c1ccc(S(C)(=O)=O)cc1 | inactive |  |
| CC1(O)CCC2C(C(=O)O)=COC(OC3OC(CO)C(O)C(O)C3OC(=O)/C=C/c3ccc(O)cc3)C21 (centres undefined) | inactive |  |
| CC(=O)O[C@@H]1[C@H](O[C@@H]2O[C@H](CO)[C@@H](O)[C@H](O)[C@H]2O)[C@@H](O[C@@H]2O[C@@H](C)[C@H](O)[C@@H](O[C@@H]3O[C@H](CO)[C@@H](O)[C@H](O)[C@H]3O)[C@H]2O)[C@H](OC(=O)C23CCC4(C)C(=CCC5C6(C)CC(O)C(O[C@@H]7O[C@H](C(=O)O)[C@@H](O)[C@H](O)[C@H]7O)C(C)(C(=O)O)C6CCC54C)C2CC(C)(C)CC3O)O[C@@H]1C (some centres undefined) |  | 14.4% [at 6.55 µM] |
| CNC(=O)Nc1ccc(OC)c(NC(=O)NC(=O)c2cc(F)c(F)cc2Cl)c1 | inactive |  |
| C=CC(C)(O)CC/C=C(/C)C(=O)OC1C(OC2OCC(OC3OC(CO)C(O)C(O)C3O)C(OC3OCC(O)C(OC4OC(C)C(O)C(O)C4O)C3O)C2O)COC(OC(=O)C23CCC(C)(C)CC2C2=CCC4C5(C)CCC(OC6OC(CO)C(OC7OC(CO)C(O)C(OC8OCC(O)C(O)C8O)C7O)C(O)C6O)C(C)(C)C5CCC4(C)C2(C)CC3O)C1O (centres undefined) |  | 6.96% [at 6.55 µM] |
| Nc1nonc1C(=Nc1ccc(F)c(Cl)c1)NO | inactive |  |
| C=C(C(=O)OC)C1CCC2(C)C(O[C@@H]3O[C@H](CO)[C@@H](O)[C@H](O)[C@H]3O)CC(=O)C(C)C2C1O (some centres undefined) | inactive |  |
| COC(=O)[C@@H]1C2CC3c4[nH]c5ccccc5c4CCN3CC2CC[C@@H]1O (some centres undefined) | inactive |  |
| COc1cc(C[C@H]2COC(=O)[C@@H]2Cc2ccc(O)c(OC)c2)ccc1O | inactive |  |
| CC(C)=CCc1ccc(Oc2c(O)cc(C)cc2CO)c(C(=O)O)c1O | inactive |  |
| C[C@@H]1O[C@@H](O[C@@H]2[C@@H](O)[C@H](O[C@@H]3[C@@H](O)[C@@H](O)[C@H](O[C@H]4[C@H](OC(=O)[C@]56CCC(C)(C)C[C@H]5C5=CCC7[C@@]8(C)C[C@H](O)[C@H](O[C@@H]9O[C@H](C(=O)O)[C@@H](O)[C@H](O)[C@H]9O)[C@@](C)(CO)C8[C@H](O)C[C@@]7(C)[C@]5(C)CC6)OC[C@H](O)[C@@H]4O)O[C@H]3C)OC[C@H]2O)[C@H](O)[C@H](O)[C@H]1O (some centres undefined) |  | 1.69% [at 6.55 µM] |
| CC(=O)OC(CSC1CCC(=O)OC(C)CCC(=O)C1)C(=O)O (centres undefined) | inactive |  |
| CCC(NC(=O)CC(NC(=O)C(CO)NC(=O)C(CC)NC(=O)c1ccc[nH]1)c1ccccc1)C(=O)O (centres undefined) | inactive |  |
